Screening data: PubChem BioAssay, several laboratories
This is a sample that favours compounds with a hit; in the whole collection about 1.2% have one here.
NPR2 activator – GC-B (human) receptor activation; P20594; HEK293-GC-B cells, CNP EC30, cGMP TR-FRET; 0% at EC30 CNP, 100% saturating CNP; activation, % at 10 µM; 0.11% of 370,000 active;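 active = activation at 10 µM reaching about 35% in either raw or pattern-adjusted values, limit read from the data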
TLR9-MyD88 inh – inhibitors of human TLR9-MyD88 binding; Q9NR96+Q99836; CHO BLA complementation TLR9-MyD88, CCF4 FRET ratio; inhibition, % at 4.98 µM; 0.21% of 340,000 active;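 active = inhibition above the mean over all tested compounds plus 3 SD, cut at about 21% in these data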;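 also: 0% = DMSO only wells and 100% = clavulanate BLA inhibitor control wells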
Target sequence (Q99836 whole entry, looked up): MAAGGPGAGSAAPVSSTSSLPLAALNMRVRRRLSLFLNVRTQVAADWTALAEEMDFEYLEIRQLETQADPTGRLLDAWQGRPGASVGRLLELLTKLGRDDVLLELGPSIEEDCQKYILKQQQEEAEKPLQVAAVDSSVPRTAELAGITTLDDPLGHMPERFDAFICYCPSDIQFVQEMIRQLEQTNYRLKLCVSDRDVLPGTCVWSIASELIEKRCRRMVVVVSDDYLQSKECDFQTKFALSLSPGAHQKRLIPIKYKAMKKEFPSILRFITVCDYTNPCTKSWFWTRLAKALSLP
Target sequence (Q9NR96 whole entry, looked up): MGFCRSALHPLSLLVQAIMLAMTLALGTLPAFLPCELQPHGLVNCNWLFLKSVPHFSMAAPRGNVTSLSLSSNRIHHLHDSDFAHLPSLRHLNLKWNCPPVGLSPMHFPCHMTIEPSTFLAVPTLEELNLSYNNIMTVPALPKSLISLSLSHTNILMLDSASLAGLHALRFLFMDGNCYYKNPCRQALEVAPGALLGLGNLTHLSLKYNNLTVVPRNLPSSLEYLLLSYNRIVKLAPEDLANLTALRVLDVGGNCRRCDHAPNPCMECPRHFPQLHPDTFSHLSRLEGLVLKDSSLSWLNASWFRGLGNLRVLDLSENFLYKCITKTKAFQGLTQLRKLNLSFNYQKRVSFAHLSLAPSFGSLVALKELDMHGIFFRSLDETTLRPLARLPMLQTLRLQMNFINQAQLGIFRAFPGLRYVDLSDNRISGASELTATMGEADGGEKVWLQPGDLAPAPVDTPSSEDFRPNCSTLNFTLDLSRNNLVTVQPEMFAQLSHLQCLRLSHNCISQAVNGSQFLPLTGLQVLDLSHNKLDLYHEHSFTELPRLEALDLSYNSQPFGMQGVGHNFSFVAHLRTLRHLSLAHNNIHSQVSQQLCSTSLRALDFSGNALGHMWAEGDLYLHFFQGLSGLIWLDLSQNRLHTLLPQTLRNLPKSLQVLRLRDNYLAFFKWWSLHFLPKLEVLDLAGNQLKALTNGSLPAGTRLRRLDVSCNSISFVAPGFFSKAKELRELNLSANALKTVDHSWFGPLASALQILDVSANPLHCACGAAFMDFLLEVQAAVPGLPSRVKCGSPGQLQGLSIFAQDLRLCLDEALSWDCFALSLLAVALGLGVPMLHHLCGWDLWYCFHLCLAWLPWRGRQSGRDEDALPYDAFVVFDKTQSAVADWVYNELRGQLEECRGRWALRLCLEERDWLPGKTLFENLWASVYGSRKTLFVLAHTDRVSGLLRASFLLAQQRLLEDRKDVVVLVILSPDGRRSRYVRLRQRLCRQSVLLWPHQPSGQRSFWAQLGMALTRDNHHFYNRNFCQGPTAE
GC-A act – GC-A (human) enzyme activation. P16066. 0.14% of 370,000 active. AID 1671463. activation, % at 10 µM. HEK293 GC-A cells, cGMP TR-FRET, EC30 ANP; 0% at EC30 ANP, 100% saturating ANP; in the data active = activation above about 40%
Neddylation inh – inhibitors of human cullin neddylation; P61081+Q13564; TR-FRET cullin neddylation, biochemical; inhibition, % at 25 µM; 0.58% of 360,000 active; AID 651699; in the data active = inhibition above about 36%
NOD2-RIPK2 inh – NOD2-RIPK2 protein interaction inhibition. O43353. CHO BLA complementation NOD2-RIPK2, CCF4 ratio. inhibition, % at 4.98 µM. 0.38% of 360,000 active; in the data active = inhibition above about 21%;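 also: 0% = vehicle only and 100% = reference blocker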
TLR4-MyD88 BLA – inhibitors of human TLR4-MyD88 binding. HeLa CL3-4 TLR4/MyD88 BLA complementation, FRET ratio. inhibition, % at 8.4 µM. 0.18% of 200,000 active; in the data active = inhibition above about 25%;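 also: 0% = vehicle and 100% = reference inhibitor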
Neddyl inh conf – confirmation of human cullin neddylation inhibitors. shares compounds with Neddylation inh. 13% of 1,800 active. TR-FRET cullin neddylation biochemical assay. AID 652217. calls only at 25 µM; in the data active = inhibition above about 40%;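 also: neddylation substrate is the cullin 1 ring ligase complex with SKP2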
The depositor's hits bear a star; i = inactive; . = not tested or not shown; + = active, no number.

SMILES	NPR2 activator	TLR9-MyD88 inh	GC-A act	Neddylation inh	NOD2-RIPK2 inh	TLR4-MyD88 BLA	Neddyl inh conf
CCN1CCCCC(NC(C)=O)C1=O (configuration not stated)	3.7	.	3.3	.	.	.	.
COC(=O)C1=CC(=O)C=C(OC)[C@@]12Oc1cc(C)cc(OC)c1C2=O	33.9	.	79.0*	.	.	.	.
COc1ccc(/C=N/NC(=O)c2[nH]c3ccc(Br)cc3c2-c2ccccc2)c(C(=O)O)c1OC	-0.7	-3.4	-6.9	33.1	-0.2	.	.
COC(=O)c1sc(-c2ccc(C(C)(C)C)cc2)cc1NC(=O)c1ccccc1C(=O)O	3.1	-3.4	-8.4	70.4*	-8.6	.	.
O=C(NCc1ccccc1)N(Cc1cc2cc3c(cc2[nH]c1=O)OCCO3)CC1CCCO1 (configuration not stated)	1.3	3.1	1.4	36.6*	-11.3	-9.1	i
COc1cc(/C=N/NC(=O)c2ccc(CSc3nc4ccccc4[nH]3)cc2)cc(OC)c1OC	4.5	-3.2	6.6	48.5*	-1.8	2.4	+
COc1ccc(-c2nnc(SCC(=O)Nc3ccc(S(=O)(=O)Nc4cc(C)nc(C)n4)cc3)n2-c2ccc(OC)cc2)cc1	4.6	.	-1.0	.	.	.	.
CC(C)CNc1nnnc2c1sc1nc(N3CCOCC3)c3c(c12)CCCC3	52.1*	-19.6	51.1*	-0.8	-2.6	.	.
O=C(Cc1c[nH]c2ccccc12)Nc1ccc(Nc2cccnc2)c(-c2cc(F)cc(F)c2)c1	-6.8	.	-3.0	.	.	.	.
Cc1nnc(SCc2cc(=O)oc3cc(O)ccc23)n1Cc1ccccc1	-3.6	-9.8	-2.0	54.5*	-3.2	-19.9	i
CCN(CC)c1ccc2c(O)cc(=O)oc2c1	-0.5	-0.2	-1.9	41.4*	-6.3	-4.6	i
Cc1ccc2cc(CN(CCO)Cc3nnnn3Cc3ccc(F)cc3)c(=O)[nH]c2c1	5.9	-5.7	0.0	16.2	0.3	-1.5	.
CSc1ccc(/C=C(\NC(=O)c2ccc(C)cc2)C(=O)Nc2cccc(C)c2)cc1	5.8	0.7	-0.9	54.2*	-10.7	3.1	i
Cc1cc(C)cc(Nc2ccc(C(=O)O)cc2N)c1	-4.7	3.0	-6.1	.	10.0	-0.5	.
COc1ccccc1OCc1nc(C#N)c(NCCCn2ccnc2)o1	-1.8	3.7	1.8	-6.0	-7.5	-3.5	.
O=c1c2cc3cccnc3nc2ncn1Cc1cccs1	-5.1	.	-5.2	.	.	.	.
COC(=O)c1sc(-c2ccc(C(C)(C)C)cc2)cc1NC(=O)CSCC(=O)O	-2.0	6.1	6.5	40.4*	-14.5	.	.
COc1cccc2cc(C(=O)NCCN3CCOCC3)oc12	0.4	-1.3	1.4	40.1*	4.0	.	i
Cc1cc(Nc2cc(Cl)cc(Cl)c2)cc(=O)n1-c1cc(Cl)cc(Cl)c1	28.1*	.	21.2	.	.	.	.
COc1ccc(-c2cc(NCCc3ccncc3)n3ncnc3n2)cc1	-3.5	0.1	-2.2	25.0	-11.4	14.9	.
O=c1ccc2cc3c(-c4ccccc4)coc3cc2o1	3.3	6.5	-0.5	45.6*	0.8	.	i
Cn1c(=O)c2[nH]c(SCC(=O)N3CCN(c4cccc(C(F)(F)F)c4)CC3)nc2n(C)c1=O	-0.5	.	-1.1	.	.	.	.
CC(=O)N1N=C2/C(=C/c3ccccc3)CCCC2C1c1ccccc1 (configuration not stated)	0.4	1.8	4.6	46.8*	-3.5	-4.9	.
COc1ccccc1N=c1oc2cc(O)ccc2cc1C(=O)NCC1CCCO1 (configuration not stated)	2.8	-93.0	-1.6	.	-64.7	-22.3	.
COc1cc2c(cc1OC)CN(CCC(=O)c1ccc(Br)cc1)CC2	-10.6	1.4	42.1*	.	-6.5	8.7	.
SMILES	NPR2 activator	TLR9-MyD88 inh	GC-A act	Neddylation inh	NOD2-RIPK2 inh	TLR4-MyD88 BLA	Neddyl inh conf
COc1cccc(N2CCN(C(=O)c3cccn4c(=O)c5c(C)c(C)sc5nc34)CC2)c1	-1.3	10.5	1.6	38.3*	-7.5	16.3	.
COc1cc(/C=N/Nc2nc3ccccc3[nH]2)cc(Br)c1OCC(=O)N(C)C	-8.4	-4.6	0.8	57.0*	-1.4	-4.6	+
Cc1cc(C)c(S(=O)(=O)c2ccc(Cl)cc2)c(Cl)n1	-0.4	6.7	1.4	1.1	-16.2	1.1	.
O=C1COc2ccc(C(=O)COC(=O)c3ncc(Cl)c(Cl)c3Cl)cc2N1	0.8	-8.9	-3.8	2.1	-8.0	.	.
COc1ccc(C2C(C(N)=O)=C(C)Nc3nc(CCCO)nn32)cc1 (configuration not stated)	7.1	1.6	1.9	3.6	4.7	.	.
COc1cc(OC)cc(-c2oc3cccnc3c2C#CCCO)c1	-26.8	-0.3	-20.2	36.6*	-1.4	.	+
O=C(N/N=C/c1ccc([N+](=O)[O-])cc1)c1[nH]ncc1Br	-4.1	6.8	0.5	-18.2	0.3	-12.2	.
COc1cccc(/C=N/NC(=O)c2cc3c(OC)cccc3[nH]2)c1OC	1.6	-2.3	8.4	43.0*	-6.2	-2.8	i
O=C(c1cc(N2CCCCC2)nc2ccccc12)N1CCOCC1	4.0	-9.4	5.0	43.0*	-4.0	-5.2	i
COC(=O)C1CN(C2CC2)CCS(=O)(=O)N1Cc1cn(Cc2ccccc2)nn1 (configuration not stated)	4.5	.	4.0	.	.	.	.
CCCC(=O)N1CCC[C@]2(CC[C@H](CCC#N)O2)C1	-0.5	.	4.5	.	.	.	.
COC(=O)c1cc2c(c3c4cc(F)ccc4n(S(=O)(=O)c4cccc(C)c4)c13)C(=O)N(Cc1ccc(C(F)(F)F)cc1)C2	-5.1	.	-0.8	.	.	.	.
CCOC(=O)c1sc2nc(N3CCOCC3)c3c(c2c1N)CCCC3	5.7	-2.4	6.5	.	3.5	-1.8	.
COC(=O)c1c(C)[nH]c(C(=O)COc2ccc3ccc(=O)oc3c2)c1C	9.6	-4.6	-0.1	18.0	4.0	.	.
O=C(NC1CCCCN(Cc2cccc(C(F)(F)F)c2)C1=O)c1ccc(Cl)c(Cl)c1 (configuration not stated)	5.2	.	4.8	.	.	.	.
COc1cc(C(=O)NN=Cc2ccc(N(C)C)cc2)cc(OC)c1OC	-11.2	5.2	-6.0	45.1*	16.9	.	+
CNC(=O)c1c(Cl)cnn1-c1ccccc1	-3.4	.	2.7	-15.4	-9.4	-6.2	.
COc1cccc(CC(=O)n2nc(N)c3cc4ccc(OC)cc4nc32)c1	0.2	5.2	-0.9	41.1*	9.4	-10.8	i
CCC1CCCCN1CCCNC(=O)c1ccc2c(=O)n(CCOC)c(=O)[nH]c2c1 (configuration not stated)	-0.8	-3.4	-2.0	22.4	-4.1	.	.
COc1ccc(CNS(=O)(=O)/C=C/c2ccccc2CNC(=O)OC(C)(C)C)cc1	1.0	.	-5.0	.	.	.	.
O=C(Nc1cccc2nsnc12)c1ccc2c(c1)OCO2	1.3	0.8	2.3	44.7*	-5.6	-0.8	+
